SRC1 TRFRET art – flags TR-FRET format artefacts in PPARgamma SRC-1 recruitment agonist screen; TR-FRET detection artefact counter-screen, emission ratio; stronger effect = higher value; 99,000 compounds, 0.34% hits; AID 1051; TR-FRET ratio at 8 µM; in the data active = TR-FRET ratio above about 2300
PPARg SRC2 recr – PPARgamma-driven SRC-2 recruitment agonism. PPARgamma LBD-SRC-2 recruitment, biochemical. activation, % at 8 µM. P37231. 200,000 compounds, 0.34% hits;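 note: 0% = vehicle and 100% = reference agonist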
Target sequence (P37231 whole entry, looked up, the tested form may be a part): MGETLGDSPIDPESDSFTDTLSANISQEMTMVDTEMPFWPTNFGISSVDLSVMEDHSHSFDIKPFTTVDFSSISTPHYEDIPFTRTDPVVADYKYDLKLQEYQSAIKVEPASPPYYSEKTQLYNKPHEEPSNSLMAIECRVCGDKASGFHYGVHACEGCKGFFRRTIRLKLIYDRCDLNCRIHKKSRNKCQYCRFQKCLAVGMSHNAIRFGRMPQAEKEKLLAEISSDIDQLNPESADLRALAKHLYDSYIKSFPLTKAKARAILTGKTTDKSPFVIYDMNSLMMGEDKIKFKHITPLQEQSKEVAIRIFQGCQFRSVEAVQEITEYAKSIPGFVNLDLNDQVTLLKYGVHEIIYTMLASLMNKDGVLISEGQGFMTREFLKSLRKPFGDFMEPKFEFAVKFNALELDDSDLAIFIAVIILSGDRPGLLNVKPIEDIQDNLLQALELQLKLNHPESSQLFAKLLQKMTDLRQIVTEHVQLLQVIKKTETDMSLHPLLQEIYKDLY
SRC2 TRFRET art – TR-FRET artefact, counter-screen to PPARgamma/SRC-2 agonist assay; stronger effect = higher value; TR-FRET ratio at 8 µM; 200,000 compounds, 0.4% hits; in the data active = TR-FRET ratio above about 2000
PPARg SRC-3 ag – promotes SRC-3 coactivator recruitment by human PPARgamma | P37231 | biochemical PPARgamma/SRC-3 coactivator recruitment assay | activation, % at 8 µM | 200,000 compounds, 0.26% hits | AID 731; in the data active = activation above about 23%;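 note: 0% = DMSO and 100% = reference agonist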
SRC3 TRFRET art – TR-FRET artefact, counter-screen to PPARgamma/SRC-3 agonist assay; AID 1048; PPARgamma/SRC-3 format; stronger effect = higher value; 99,000 compounds, 0.39% hits; TR-FRET ratio at 8 µM; in the data active = TR-FRET ratio above about 2000
PPARg SRC-1 ag – PPARgamma-driven SRC-1 recruitment agonism | P37231 | PPARgamma-SRC-1 coactivator recruitment biochemical assay | activation, % at 8 µM | 200,000 compounds, 0.41% hits; in the data active = activation above about 19%;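 note: 0% = DMSO and 100% = reference agonist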
PPARg SRC2 conf – confirmation of agonists of SRC-2 recruitment by human PPARgamma; shares compounds with PPARg SRC-3 ag; biochemical SRC-2 recruitment by PPARgamma; activation, % at 8 µM; 790 compounds, 52% hits; AID 1297;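 note: 0% = vehicle alone and 100% = reference agonist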
PPARg SRC1 conf – human PPARgamma SRC-1 recruitment agonism, confirmation; 790 compounds, 43% hits; shares compounds with PPARg SRC-3 ag; PPARgamma–SRC-1 coactivator recruitment biochemical assay; activation, % at 8 µM; in the data active = activation above about 20%;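 note: 0% = vehicle wells and 100% = reference agonist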
PPARg SRC3 ag – confirmation of agonists of SRC-3 recruitment by human PPARgamma. shares compounds with PPARg SRC-3 ag. biochemical PPARgamma-SRC-3 coactivator recruitment, agonist mode. activation, % at 8 µM. 790 compounds, 29% hits; in the data active = activation above about 24%;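 note: 0% = vehicle wells and 100% = reference agonist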
The depositor's hits bear a star; . = no result given. A selection: hits, their analogues and other compounds. The true share with any hit is near 0.9%. Cut-off read from the data, not from the text of the source, unless noted: active = activation above about 22%; inactive = the rest.

SMILES	SRC1 TRFRET art	PPARg SRC2 recr	SRC2 TRFRET art	PPARg SRC-3 ag	SRC3 TRFRET art	PPARg SRC-1 ag	PPARg SRC2 conf	PPARg SRC1 conf	PPARg SRC3 ag
CN(C1CCCC1)C1CCN(C(=S)Nc2cc(F)cc(F)c2)CC1	1883	6.7	1658	8.9	1423	11.0	.	.	.
O=C(CCCOc1ccc(Cl)cc1Cl)N/N=C/c1cccc([N+](=O)[O-])c1	1762	10.6	1469	3.0	1655	0.2	.	.	.
Cc1nc2scc(-c3ccccc3)c2c(=O)n1N=C1C=CC(=O)C=C1	1523	25.7*	1437	35.2*	1556	39.4*	39.0*	37.7*	30.6*
CCC(C)n1c(SCC(=O)Nc2cc(C)on2)nc2ccccc2c1=O (configuration not stated)	.	1.3	1498	-4.5	.	4.0	.	.	.
CCn1c(=O)cc(SCC(=O)N2CCN(C(=O)c3ccco3)CC2)c2ccccc21	.	55.5*	2772*	62.9*	.	54.3*	33.6*	20.8*	23.6
CC(Sc1nnc(-c2ccc(Cl)cc2Cl)n1Cc1ccccc1)C(=O)Nc1nccs1 (configuration not stated)	.	6.8	1618	17.9	.	37.1*	18.6	28.0*	26.3*
CC(C)(C)c1nnc(NC(=O)c2cccnc2)s1	1570	0.6	1581	1.8	1504	-0.6	.	.	.
O=C(O)CCC(=O)Nc1cccc(C(=O)Nc2ccc(Br)cc2)c1	1893	-9.6	1565	2.0	1559	6.9	.	.	.
COC(=O)c1ccc2nc(NC(=O)C(C)(C)C)sc2c1	1915	1.8	1681	5.4	1523	1.2	.	.	.
COc1ccc(Cn2c(=S)[nH]c3ccsc3c2=O)cc1	1737	6.2	1570	3.5	1642	-0.8	.	.	.
CCOC(=O)c1sc(-c2ccc(OC)cc2)cc1NC(C)=O	2390*	22.5*	1849	14.1	2089*	17.9	43.0*	29.7*	31.5*
COc1ccc(Nc2nc(N)nc(CN3CCN(c4ccc(F)cc4)CC3)n2)cc1	2427*	10.3	1746	4.5	1573	23.7*	5.3	3.4	2.8
CC(C)Sc1ncnc2c1oc1ccccc12	.	33.2*	1948	38.4*	.	36.4*	45.1*	32.9*	29.8*
CN(C)c1ccc(/C=C/c2cc[n+](C)cc2)cc1	.	3.9	1364	7.5	.	9.4	.	.	.
CCOC(=O)C1CCN(C(=O)CSc2cc(=O)n(CC)c3ccccc23)CC1	.	53.3*	2661*	61.9*	.	44.0*	39.7*	26.9*	27.2*
O=S(=O)(c1ccccc1)c1cnn2c(C(F)(F)F)cc(-c3ccccc3)nc12	.	2.7	1466	0.0	.	2.5	.	.	.
COc1ccc(C(=O)NCc2ccc3c(c2)cc(C)n3C)cc1	1948	3.0	1490	2.3	1480	-3.3	.	.	.
O=C(CSc1c2c(nc3cc(Cl)ccc13)CCCC2)NCc1ccco1	.	25.6*	2007*	23.1	.	15.8	28.6*	21.3*	17.0
Cc1cc(C)cc(CSCC(=O)N/N=C/c2ccc(OCC(=O)NCc3ccco3)cc2)c1	.	10.5	1568	25.4*	.	7.5	1.9	0.2	0.6
C/C(CC(=O)NC(C)(C)C)=N\NC(N)=S	2014	8.8	1781	1.1	1702	21.0*	6.0	2.4	3.4
CCOC(=O)c1c(NC(=O)Cc2cccs2)sc(C(=O)NC2CCCCC2)c1C	.	3.2	1698	4.2	.	8.1	.	.	.
CCOC(=O)c1cc2c(ccn2C)n1CC(=O)N(CC)CC	1801	-2.2	1497	8.7	1643	3.4	.	.	.

High-throughput results as filed in PubChem BioAssay.
